# Measurements published in PubChem BioAssay (NCATS).
# “And” between values parts separate entries of the source, which are not always exact repeats. Equal entries are not always repeated. Records with an inconclusive call do not appear. A number with no mark means an inactive call. Calls come from the whole dose curve; as a rule, active = well fitted curve in either direction with a large enough effect (not every such curve was filed as active); inconclusive = small, poorly fitted or top-dose-only effect, or another doubt; inactive = flat fitted curve, though single readings scatter.
# Assay: NFAT Signaling Pathway (AID 444);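 note: carbachol stimulus at about its EC50 of 1 µM final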
# Settings: Jurkat NFAT-bla M1, carbachol, beta-lactamase ratio, 5 h; at 38 µM (top of the series)
# Method in brief: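 Jurkat cells with NFAT-driven β-lactamase reporter and co-expressed M1 receptor, stimulated with carbachol (final 1 uM, ~EC50), compound titration, 5 h at 37 °C. CCF4 loaded 1 h at RT; 460/530 nm ratio gave %activity and AC50.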
# % is set by controls: 0 for no effect and ±100 for the full control effect.
row,Compound,"activity change, negative = inhibition"
1,COc1cc(-c2ccc(=O)[nH]n2)ccc1OC(F)F,-7.13%
2,Oc1ccc(O)cc1,-5.74%
3,CCCn1c(=O)[nH]c(=O)c2[nH]cnc21,4.56%
4,C[N+]1(CCCCC[N+]2(C)CCCC2)CCCC1,-8.15%
5,Oc1cc(O)c2c(c1)O[C@H](c1ccc(O)c(O)c1)[C@H](O)C2,-2.11%
6,CC(C)NC[C@@H](O)COc1cccc2ccccc12,4.84% and 0.806%
7,C1CCc2nnnn2CC1,-6.06%
